Data from PubChem BioAssay (NCI).
The panel holds about 83,000 compounds, 20% with a hit somewhere; the sample as a whole holds those more often.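 Each cell line was grown in a 96-well plate and treated with one concentration of compound for 48 hours. Values below 10 were considered active.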 Values without a mark were called inactive. Activity calls are given as the source filed them.

Test system: CAKI-1 renal
Test: NCI-60 one-dose screen, 48 h (100 = growth as untreated, 0 = no growth, -100 = all killed)
Conditions: 10 µM unless noted

**Q.** Which growth does the source give for `O=[N+]([O-])c1ccc(N/N=C/c2c(O)ccc3ccccc23)nc1` here?
**A.** 6.36% (active)

**Q.** For `COc1cc(/C=C/c2nnc(-c3cc(-c4ccccc4)n[nH]3)o2)cc(OC)c1OC`, which growth is on record?
**A.** 89.4%

**Q.** Which growth does the source give for `COc1cc2c(-c3nc4cc(Cl)c(F)cc4s3)cc(=O)oc2c(C)c1OC` here?
**A.** -78.5% (active)

**Q.** How did the growth turn out when `CCCCCCC/C(=N\N=C(N)N)c1ccc(O)cc1` was run?
**A.** 66.5%

**Q.** `CCOC(=O)c1c(NC(=O)C2CCCCC2C(=O)O)sc2c1CCCC2` (stereo not given) was tested. Which growth did it give?
**A.** 92.7%

**Q.** `C[N+]1(CCC[N+]2(C)C[C@@H]3[C@H](C2)[C@@H]2C=C[C@H]3C2)CCOCC1` (stereo not given in full) was tested. Which growth did it give?
**A.** 101%

**Q.** `O=C(CCc1nnc(SCc2ccccc2)s1)c1nc2ccccc2[nH]1` was tested. Which growth did it give?
**A.** 90.7%

**Q.** For `c1csc([C@@H]2C[C@@H]3Cc4ccc5ccccc5c4N2O3)c1`, which growth is on record?
**A.** 82.2%

**Q.** `O=C1/C(=C/c2ccc([N+](=O)[O-])s2)Oc2ccc(Br)cc21` was tested. Which growth did it give?
**A.** -16.3% (active)

**Q.** `CCCCCCC(C)(O)c1ccccc1` (stereo not given) was tested. Which growth did it give?
**A.** 96.8%

**Q.** For `CCN1C2=C(SC(=S)C1=C1SC(C(=O)OC)=C(C(=O)OC)S1)SC(=Nc1ccc(OC)cc1)C2=O`, which growth is on record?
**A.** -38.4% (active)

**Q.** With `CCOc1nc(-c2ccccc2)cc2c(O)c(-c3nnco3)[nH]c(=O)c12` as the compound, how does the growth read?
**A.** 34.6%

**Q.** With `COc1cccc2c1O/C(=C\c1c([N+](=O)[O-])ncn1C)C2=O` as the compound, how does the growth read?
**A.** 92.8%

**Q.** With `CCCc1cc(=O)n2c(C(=O)Nc3ccccc3OC)c(C(=O)Nc3ccc(F)cc3)sc2n1` as the compound, how does the growth read?
**A.** 5.5% [30 µM] (active)

**Q.** With `C=Cc1nn2c(CCC(=O)c3nc4ccccc4[nH]3)nnc2s1` as the compound, how does the growth read?
**A.** 96.7%
